# Screening data (PubChem)
# A selection: hits, their analogues and other compounds. The true share with any hit is near 31%.
# CYP2C9 act: CYP2C9 (human) activation; AID 1024; recombinant CYP2C9, luciferin-H conversion, luminescence; stronger effect = higher value; factor 1 = untreated enzyme, 0 = blocked; actives 1.4% (n = 96,000); activation factor at 5 µM;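 active = activation factor of 2 or more for CYP2C9 at a 5 µM dose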;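 note: 0 = sulfaphenazole-blocked wells and 1 = vehicle-only wells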
# Target sequence (P11712 whole entry, looked up): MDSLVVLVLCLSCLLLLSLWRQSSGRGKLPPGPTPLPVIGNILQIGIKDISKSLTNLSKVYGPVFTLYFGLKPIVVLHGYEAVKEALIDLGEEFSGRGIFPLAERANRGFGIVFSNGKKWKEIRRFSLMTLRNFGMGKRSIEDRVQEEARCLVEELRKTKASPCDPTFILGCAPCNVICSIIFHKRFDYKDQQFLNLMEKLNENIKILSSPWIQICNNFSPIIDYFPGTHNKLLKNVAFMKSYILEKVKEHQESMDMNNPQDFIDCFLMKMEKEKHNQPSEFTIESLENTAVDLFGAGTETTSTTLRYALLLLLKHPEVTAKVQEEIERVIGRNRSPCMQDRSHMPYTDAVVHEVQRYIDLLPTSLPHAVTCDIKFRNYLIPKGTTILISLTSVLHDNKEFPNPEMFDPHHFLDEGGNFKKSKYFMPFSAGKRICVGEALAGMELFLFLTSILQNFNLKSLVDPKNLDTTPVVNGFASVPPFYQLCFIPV
# CYP2C19 inh: human CYP2C19 inhibition; P33261; actives 21% (n = 96,000); CYP2C19 Supersomes, luciferin-H EGE luminescence, 30 min; inhibition, % at 5 µM;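 active = CYP2C19 inhibition above a set limit at 5 µM in the primary screen, cut at about 50% in these data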;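 note: plate controls were negative control wells for no effect and 2.5 mM tranylcypromine positive control for full effect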
# CYP2C9 inh: human CYP2C9 inhibition; CYP2C9 Supersomes, luciferin-H conversion, luminescence; inhibition, % at 5 µM; actives 20% (n = 96,000); AID 777;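 active = blocking of liver enzyme CYP2C9 beyond about 50% at 5 µM, limit read from the data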
# CYP2C19 act: activators of human cytochrome P450 2C19 | AID 1025 | P33261 | activation factor at 5 µM | recombinant CYP2C19, luciferin-H EGE luminescence; stronger effect = higher value; 0 = fully inhibited enzyme, 1 = untreated enzyme | 96,000 tested, under 10 active;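 active = activation factor of at least 2 at 5 µM in the primary screen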;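 note: 0 = wells with 2.5 mM tranylcypromine and 1 = vehicle-only wells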
# * = called active by the depositor.
SMILES,CYP2C9 act,CYP2C19 inh,CYP2C9 inh,CYP2C19 act
O=C(c1cccs1)N1CCN(CCc2ccccc2)CC1,0.6,79*,43,0.2
CC1CN(C2CCN(C(=O)c3ccccc3Cl)CC2)CC(C)O1 (stereo not given),1,19,1,0.8
CCOC(=O)C1=C(c2ccccc2)NC(=O)NC1c1ccc(OCC#N)c(OC)c1 (stereo not given),0.8,17,16,0.8
Cc1ccc(S(=O)(=O)Nc2ccccc2C(N)=O)cc1,2.1*,23,-109,0.8
CC1CCCCN1C(=O)CSc1nnc(CSc2ncccn2)n1C (stereo not given),1.1,-15,-9,1.1
CCn1cc(C(=O)N2CCN(c3cccc(Cl)c3)CC2)c2cc(OC)c(OC)cc2c1=O,0.2,76*,80*,0.2
CCc1ccc(NC(=O)CCNS(=O)(=O)c2cccc3nsnc23)cc1,0.6,51*,42,0.5
N#CC(C(=O)C12CC3CC(CC(C3)C1)C2)c1nc2ccccc2[nH]1 (stereo not given),0.4,33,62*,0.7
CCOc1cc(C2c3c(n[nH]c3C)C(=O)N2c2ccc(C)cc2)ccc1O (stereo not given),0.9,3,6,1
Cc1ccc(-c2nnn(CC(=O)N(c3cccc(O)c3)C(C(=O)NC(C)(C)C)c3cccs3)n2)o1 (stereo not given),0.9,6,6,0.9
CN(C)C(CNC(=O)c1cccnc1Sc1ccccc1)c1ccco1 (stereo not given),0.9,12,10,0.9
Cc1ccc(CS(=O)(=O)Cc2ccc(C(=O)NCc3cccnc3)o2)cc1,0.6,76*,36,0.2
COc1cc(OC)cc(-c2cc(N)n(S(=O)(=O)Cc3ccccc3)n2)c1,0.1,43,87*,0.6
Cc1ccc(S(=O)(=O)Nc2cccc3cccnc23)cc1,1.8,-4,-80,1
CCN(CC(=O)NC(=O)NCc1ccco1)Cc1nc2ccccc2c(=O)[nH]1,0.6,68*,45,0.3
CCn1c(SCC(=O)N2CCc3ccccc32)nnc1-c1ccco1,0.7,51*,33,0.5
Cc1cccc2cc(C(c3nnnn3CC3CCCO3)N3CCc4ccccc4C3)c(=O)[nH]c12 (stereo not given),0.4,47,60*,0.5
CCC1CCC(NC2CCCCNC2=O)CC1 (stereo not given),1.1,-7,-14,1.1
Cc1ccc(Cn2ccc(NC(=O)c3c(-c4ccccc4Cl)noc3C)n2)cc1,0.5,25,52*,0.7
COc1cccc(-c2cc(C(=O)NCc3ccco3)no2)c1,1.7,-3,-66,1
CC(C)CC(NC(=O)C1CCCCC1)C(=O)NCc1ccccn1 (stereo not given),1.1,-4,-14,1
CCOc1ccc(N2C(=O)CCC2=O)cc1,1,-9,2,1.1
CCOC(=O)C(C)Sc1ncc(-c2ccc(Cl)cc2)cn1 (stereo not given),0.8,18,16,0.8
COc1cc2c(cc1OC)C(C)N(C(=O)C1COc3ccccc3O1)CC2 (stereo not given),0.4,80*,57*,0.2
NC(=O)c1ccsc1NC(=O)CSc1nc2ccccc2c(=O)n1CCCO,0.4,44,58*,0.6
SMILES,CYP2C9 act,CYP2C19 inh,CYP2C9 inh,CYP2C19 act
Cc1ccc(/C(O)=C2\C(=O)C(=O)N(CC(C)O)C2c2ccc(N(C)C)cc2)cc1 (stereo not given),1.1,18,-6,0.8
O=C(Cc1ccccn1)Nc1ccccc1,1.2,0,-16,1
Nc1ccc(-c2n[nH]c(=O)c3ccccc23)cc1N,1.5,-8,-54,1.1
COc1cccc(C2CC(=O)Nc3cc(OC)c(OC)c(OC)c32)c1OC (stereo not given),0.5,63*,47,0.4
CCCn1c(NC(=O)C2COc3ccccc3O2)nc2ccccc21 (stereo not given),1,7,-5,0.9
Cc1cc(C)c2c(c1)/C(=N/NC(=S)Nc1ccc(F)cc1)CCC2,1.3,-9,-27,1.1
COCC(=O)N(C)C1(c2nnnn2CCOC(=O)Nc2ccc(Cl)cc2)CCCC1,0.9,34,9,0.7
Cc1c(C(=O)N2CCN(S(C)(=O)=O)CC2)oc2ccccc12,1,91*,1,0.1
CCOc1ccc(S(=O)(=O)Nc2ccc(F)cc2)c(C)c1C,0,100*,100*,0
CCCOc1cc(C)c(S(=O)(=O)NCCOC)cc1C,0.7,28,26,0.7
CC(CCc1ccccc1)NCc1ccncc1 (stereo not given),0.2,96*,83*,0
COc1ccc(C(=O)Nn2c(SCC(=O)NC3CCCCC3)nc3ccccc3c2=O)cc1,0.7,14,31,0.9
Clc1ccccc1OCCCCn1ccnc1,0,100*,96*,0
CCCC1CCc2c(sc(N)c2C(N)=O)C1 (stereo not given),0.3,68*,69*,0.3
CCCCCn1c(CCNC(=O)c2cccs2)nc2ccccc21,0.1,96*,92*,0
CCOc1cc(/C=N/NC(=O)Cn2nc([N+](=O)[O-])cc2C)cc(Br)c1OCc1ccccc1C,0.3,47,70*,0.5
CC1(C)CC(=O)C(/C=N/c2ncccc2C(=O)O)=C(O)C1,1,-9,2,1.1
Cc1ccc2c(c1)CCCN2C(=O)c1ccc2c(c1)OCO2,0.6,90*,40,0.1
Cc1cccc2sc(NC(=O)CCNS(=O)(=O)c3cccc4nonc34)nc12,0.4,72*,58*,0.3
Cc1[nH]n(-c2cccc(Cl)c2)c(=O)c1-c1ccccc1,0.8,5,23,0.9
COc1ccccc1NC(=O)CN1CCCCC1,0.6,6,37,0.9
CCC1(C)Cc2ccccc2C(Nc2c(C)n(C)n(-c3ccccc3)c2=O)=N1 (stereo not given),0.9,-8,7,1.1
CC(C(=O)NC(=O)NC1CCCCC1)N1CCN(C(c2ccccc2)c2ccccc2)CC1 (stereo not given),0.2,26,84*,0.7
Fc1ccc(-c2n[nH]c(=S)n2CC2CCCO2)cc1 (stereo not given),0.8,22,22,0.8
CCOC(=O)C1CCN(C(=O)Nc2ccccc2Cl)CC1,0.9,65*,5,0.4
SMILES,CYP2C9 act,CYP2C19 inh,CYP2C9 inh,CYP2C19 act
CCOc1ccc(N2C(=O)C(Cl)=C(Nc3ccccc3O)C2=O)cc1,1,14,-4,0.9
S=C(NCc1cccnc1)Nc1ccc(Cl)cc1,0.6,39,35,0.6
COc1ccccc1CCNCc1ccc(OC)c(OCc2ccccc2)c1,1.2,42,-17,0.6
Cc1ccc(SCC(=O)Nc2cccc(NC(=O)c3ccco3)c2)cc1,0.3,32,72*,0.7
COc1ccc(N=C2C(=Nc3ccc(OC)cc3)N(c3ccc(OC)cc3)C(=S)N2C)cc1,0.5,68*,53*,0.3
COC(=O)c1c(C)[nH]c(O)c1C=Nc1ccc(C(C)C)cc1,0.7,3,31,1
CCOc1ccccc1C(=O)OCC(=O)Nc1ccc(OC(F)F)cc1,1,55*,-1,0.4
CC(Sc1nnc(-c2ccc(O)cc2)o1)C(=O)Nc1cccc2ccccc12 (stereo not given),0.9,72*,14,0.3
CC1=CC(C)(C)N2C(=O)C3(C(C#N)=C(N)Oc4cc(O)ccc43)c3cccc1c32 (stereo not given),0.5,32,51*,0.7
COc1ccc(-c2nc(-c3ccc(Br)o3)no2)cc1OC,0.6,-9,41,1.1
COCc1cc(C)nc(NCCc2ccccc2)c1C#N,1,52*,4,0.5
CCCN(CCC)CCCNC(=O)c1ccc2c(c1)N(CC)C(=O)c1ccccc1S2=O (stereo not given),0.9,-1,10,1
